Measurements published in PubChem BioAssay AID376 (PDSP, 2006).
Several values for one entry are separate records, joined by “and”; a condition that tells them apart may be missing. Identical values can stand only once. About 250 (12%) of roughly 2,000 compounds were called active. Many of the other results were omitted from the sample, so actives are more common in it than they were. A number with no mark means an inactive call. Rule as the data show it: active = hERG blockade below about -20% or above about 20%; inactive = in between.

Molecular target: Voltage-gated inwardly rectifying potassium channel KCNH2 (Homo sapiens) (UniProt Q12809)
Assay: KCNH2 potassium channel function modulators, cell-based (AID 376);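 also: 0% = buffer alone and 100% = reference blocker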
Conditions: hERG-expressing cells, channel activity single-concentration screen; concentration not given here

Sequence of Voltage-gated inwardly rectifying potassium channel KCNH2 (Homo sapiens) (Q12809 whole entry, looked up): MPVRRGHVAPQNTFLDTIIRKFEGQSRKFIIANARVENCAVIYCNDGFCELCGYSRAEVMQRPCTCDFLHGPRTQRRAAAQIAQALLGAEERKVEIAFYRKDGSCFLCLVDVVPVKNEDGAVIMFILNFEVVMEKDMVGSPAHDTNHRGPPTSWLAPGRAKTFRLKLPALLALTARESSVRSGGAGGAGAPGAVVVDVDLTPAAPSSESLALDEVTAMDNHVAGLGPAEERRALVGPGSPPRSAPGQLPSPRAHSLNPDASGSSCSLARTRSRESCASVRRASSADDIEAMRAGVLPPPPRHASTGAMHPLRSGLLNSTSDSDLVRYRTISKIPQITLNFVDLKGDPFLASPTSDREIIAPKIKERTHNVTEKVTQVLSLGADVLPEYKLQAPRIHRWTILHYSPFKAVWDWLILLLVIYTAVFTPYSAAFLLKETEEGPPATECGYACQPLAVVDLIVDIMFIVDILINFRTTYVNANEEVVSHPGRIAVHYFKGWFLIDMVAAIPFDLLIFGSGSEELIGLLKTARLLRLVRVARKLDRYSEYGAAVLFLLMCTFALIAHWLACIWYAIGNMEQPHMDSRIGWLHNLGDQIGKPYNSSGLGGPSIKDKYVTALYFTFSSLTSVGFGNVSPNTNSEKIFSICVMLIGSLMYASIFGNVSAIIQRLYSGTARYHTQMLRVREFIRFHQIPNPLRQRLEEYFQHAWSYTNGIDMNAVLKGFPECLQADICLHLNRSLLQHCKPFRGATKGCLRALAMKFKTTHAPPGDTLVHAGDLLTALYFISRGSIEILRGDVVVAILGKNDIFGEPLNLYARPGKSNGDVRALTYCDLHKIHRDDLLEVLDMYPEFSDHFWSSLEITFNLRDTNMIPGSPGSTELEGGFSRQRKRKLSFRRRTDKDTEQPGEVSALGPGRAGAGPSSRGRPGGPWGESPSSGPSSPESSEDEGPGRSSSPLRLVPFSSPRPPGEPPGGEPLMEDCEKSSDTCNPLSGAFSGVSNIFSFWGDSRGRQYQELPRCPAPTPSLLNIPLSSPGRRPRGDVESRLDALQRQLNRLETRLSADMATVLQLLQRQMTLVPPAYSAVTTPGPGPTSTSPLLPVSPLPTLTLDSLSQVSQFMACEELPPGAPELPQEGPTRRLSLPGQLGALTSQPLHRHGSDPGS

SMILES | hERG blockade
CCOC(=O)C(O)Cc1cnc2ccccc2n1 (stereo unspecified) | 19.4%
CC(C)(C)COS(=O)OCC(C)(C)C | -13.1%
N=C(c1ccc2ccccc2c1)c1ccccc1Cc1ccccc1 | 9.45%
CC(C)(CCC(C)(C)c1ccccc1)c1ccccc1 | 1.92%
CC(C)(C)NCC(O)c1ccc(O)c(CO)n1 (stereo unspecified) | -0.947%
CCCCn1cnc2c(SC)ncnc21 | -28.3% (active)
N#CC(C#N)=CNCCN1CCN(C=C(C#N)C#N)CC1 | -5.6%
COc1ccc(C(Nc2ncccn2)c2cc3c(cc2O)OCO3)cc1 (stereo unspecified) | -20.2% (active)
C[N+](C)(C)CCCSc1nc2ccccc2[nH]1 | 6.28%
C[N+](C)(C)CCN(Cc1cccs1)c1ccccn1 | 39.5% (active)
CCOC(=O)C1=C(C)NC(=O)NC1c1coc2cc(C)cc(C)c2c1=O (stereo unspecified) | -8.18%
NS(=O)(=O)c1ccc(N=Nc2ccc(O)c(C(=O)O)c2)cc1 | -6.41%
Cc1nc2ccccc2nc1N1CCCC1 | -18.7%
COc1cc(N=Nc2cccc(S(N)(=O)=O)c2)c2ccccc2c1N | 70.8% (active)
CN(C)CCCn1cnc2cc(Cl)c(Cl)cc21 | 5.34%
Cc1cc(N2CCN(C)CC2)n2nc(-c3ccc(Cl)cc3)nc2n1 | 90% (active)
O=C(O)CSC1=NCCN1 | -1.36%
CC(C)(CN)CN | -12.2%
CC(=N[O-])C(C)=N[O-].CC(=N[O-])C(C)=N[O-].CC(=N[O-])C(C)=N[O-].CC(=N[O-])C(C)=N[O-].[Cu].[Cu] | 17.9%
O=[N+]([O-])c1ccc2c(c1)c(S(=O)(=O)O)cc1nonc12 | -6.88%
N=C(N)SCCc1ccccn1 | -2.29% and 1.24%
NC(N)=NC(N)=Nc1ccccc1 (tested in a mixture with another compound) | -3.28%

SMILES | hERG blockade
COC(=O)CCC(C)C1CCC2C3CCC4CC(O)CCC4(C)C3CCC12C (stereo unspecified) | 3.2%
Cc1cccc2cc3ccc4ccccc4c3cc12 | 11.1%
Cc1ccc(S(=O)(=O)Oc2cc(S(=O)(=O)O)cc3cc(S(=O)(=O)O)cc(N)c23)cc1 | 11.5%
OCC(CCc1c[nH]c2ccccc12)c1c[nH]c2ccccc12 (stereo unspecified) | 53.3% (active)
COc1ccc(-c2nc(N)c3ncn(C4OC(CO)C(O)C4O)c3n2)cc1 (stereo unspecified) | -8.39%
O=C(O)c1c(Cl)c(Cl)c(Cl)c(Cl)c1C(=O)Nc1ccc2cn[nH]c2c1 | 9.23%
Cn1ncc2c(NCCc3ccccc3)nc(Cl)nc21 | 10%
CN(C)CCCCN1CCc2c(n(C)c3ccccc23)C1=O | -2.05%
S=C(S)NCCCn1ccnc1 | -3.79%
N=C(N)SCC(=O)O | 11%
CC(=O)OC1CCC2(C)C(=CCC3C2CCC2(C)C(c4cc(C(F)(F)F)n(C(C)=O)n4)CCC32)C1 (stereo unspecified) | 20.6% (active)
[O-][N+](CCO)(CCO)c1ncnc2nc[nH]c12 | 13%
COC1C=COC2(C)Oc3c(C)c(O)c4c(O)c(c(CN(C)C)c(O)c4c3C2=O)NC(=O)C(C)=CC=CC(C)C(O)C(C)C(O)C(C)C(OC(C)=O)C1C (stereo unspecified) | 16.3%
CN(C)CCC(=O)C1(O)CCC2C3CC=C4CC(O)CCC4(C)C3CCC21C (stereo unspecified) | 2.46%
OC(c1cc(-c2ccc(Cl)cc2)nc2ccccc12)C1CCCCN1 (stereo unspecified) | 74.7% (active)
O=C(O)CC1(CC(=O)O)Nc2ccccc2SC1=O | -18.2%
Oc1cccc2ccc(SSc3ccc4cccc(O)c4n3)nc12 | 0.631%
C[N+](C)(N)Cc1nc(-c2ccc(Cl)cc2)no1 | 1.91%
NS(=O)(=O)c1ccc(N=Nc2cc3ccccc3c(C(=O)O)c2O)cc1 | 33.3% (active)
NS(=O)(=O)c1ccc(N=Nc2c[nH]c(=O)c(O)c2)cc1 | 14%
CNCC(SC)c1ccc(O)c(O)c1 (stereo unspecified) | 11.7%
CC(N)C(C)Cc1ccccc1 (stereo unspecified) | 8.67%

SMILES | hERG blockade
Oc1ccc(Cc2cc(Cl)cc(Cl)c2O)cc1Cl | 45.1% (active)
Clc1ccccc1C(Nc1ncccn1)Nc1ncccn1 | 3.73%
Cc1nc(N)nc2ccccc12 | 1.82%
NC(N)=NC(CC(=O)O)c1ccccc1 (stereo unspecified) | 10.4%
Cn1cnc([N+](=O)[O-])c1SCC(=O)O | 2.91%
CC(C)Cn1cnc2c(Sc3c([N+](=O)[O-])ncn3C)nc(N)nc21 | 4.65%
COc1ccc(C(=O)NN=C2C(=O)c3c(C)cc(C)cc3CC2(C)C)cc1 | 8.71%
CC(CCC(C)=NO)=NO | -14.3%
CN(C)S(=O)(=O)c1nc(Cl)c2[nH]cnc2n1 | -2.43%
Cn1ncc2c(Cl)ncnc21 | 12.1%
O=C(O)CCc1c2ccc(=O)c(O)c-2oc2c(O)c(O)ccc12 | 6.94%
CC(NC(=O)c1ccccc1)(C(=O)O)C(=O)O | -6.84%
O=C1c2ccccc2C(=O)c2c1ccc(C(=O)O)c2-c1ccc2ccccc2c1 | 66.5% (active)
Cc1cc(C(C)(C)C)c(OCCCN2CCOCC2)c(C(C)(C)C)c1 | 20.8% (active)
CC1(C)SC2C(NC(=O)Cc3ccccc3)C(=O)N2C1C(=O)O (stereo unspecified) | 1.04%
COc1cc(C2SCCCCCCCCCCSC(c3ccc(O)c(OC)c3)SCCCCCCCCCCS2)ccc1O (stereo unspecified) | 2.15%
Cc1ccc(S(=O)(=O)NC(=O)OC23COCN2COC3)cc1 | -18.8%
OC(CCN1CCCCC1)(c1ccccc1)c1ccccc1 | 11.6%
C[N+]1(CC[N+]2(C)CCCC2c2cccnc2)CCCC1c1cccnc1 (stereo unspecified) | 23.3% (active)
CC12CCC(=O)C=C1CCC1C2C(O)CC2(C)C1CCC2(O)C(=O)COC(=O)C1CCCC1 (stereo unspecified) | -2.63%
NC(Cc1ccccc1)C(=O)O (stereo unspecified) | 16.4%
O=S1(=O)CCN(c2ccccc2CC(c2c[nH]c3ccccc23)c2c[nH]c3ccccc23)CC1 | 32.2% (active)
